These results are taken from paper PMC4552634, “A New Set of Chemical Starting Points with Plasmodium falciparum Transmission-Blocking Potential for Antimalarial Drug Discovery” (PLoS ONE, 2015).

The campaign covered roughly 13,000 compounds. About 3,200 (25%) showed an effect of 50% or more. The list shows a part of the results.

Broadly, the % Inhibition is the relative decrease from the control value, in per cent.

This assay concerns P. falciparum stage V gametocytes. On the set-up: BacTiter-Glo ATP luminescence viability of purified stage V gametocytes in 384-well plates, per cent inhibition versus DMSO. To be noted: 48 h, 5 µM; inhibitor.
`O=C(Cc1cc(F)cc(F)c1)NC1CCN(c2ccnc3cc(Cl)ccc23)C1` (stereo not drawn) [TCMDC-133667]: the “% Inhibition” value is on record as 8.938%.
Regarding `Fc1cccc(Nc2nc(NCc3ccc(Cl)c(Cl)c3)nc(Nc3cccc(F)c3)n2)c1` [TCMDC-135139], the “% Inhibition” value turned out to be 55.91%.
Under `CCOc1cc(C(=O)N[C@@H](Cc2ccccc2)[C@H](O)CNCc2cccc(OC)c2)cc(N2CCCCS2(=O)=O)c1` [TCMDC-134521] stands -19.61%; under `O=C(NC1CCN(Cc2cccc(C(F)(F)F)c2)CC1)c1ccc(-c2cccc(C(F)(F)F)c2)s1` [TCMDC-134363], 23.99%.
For `COc1ccc2ccccc2c1CCCCN1CCN(CC(c2ccc(F)cc2)N2CCC2)CC1` (stereo not drawn) [TCMDC-135867] the value was 60.92%; for `CCC(=O)N1CCc2cc(Br)cc(S(=O)(=O)N3CC(C)CC(C)C3)c21` (stereo not shown) [TCMDC-123873], -4.792%.
For `CC(Cc1ccc(NS(=O)(=O)c2ccc(CC(C)NCCc3cccc(Cl)c3)cc2)cc1)NCCc1cccc(Cl)c1` (stereo not drawn) [TCMDC-139797] the value was 48.75%.
Turning to `CCN(CCCN1CCCCC1)c1cc(C)nc(Nc2ccc(Cl)c(C(F)(F)F)c2)n1` [TCMDC-132439], the “% Inhibition” value is 56.88%.
Under `O=C(/C=C/c1ccc(Cl)c(Cl)c1)NCCCCCN1CC[C@H](NC(=O)/C=C/c2ccccc2)C1` [TCMDC-139561] stands -7.699%; under `CN1CCCN(Cc2cccc(-c3cccc(NC(=O)c4cccc(Cl)c4)c3)c2)CC1` [TCMDC-132657], -0.3892%; under `Nc1ncc(-c2ccc(F)cc2)c2ccc(-c3cccc(F)c3)cc12` [TCMDC-134502], -15.75%.
Under `Cc1cccc2nc(-c3ccc(-c4ccc(CNCc5ccc(S(C)(=O)=O)cc5)cc4)cc3)[nH]c12.O=C(O)C(F)(F)F` [TCMDC-132905] stands 55%; under `O=C(Nc1cccc(CN2CCN(C(=O)c3cccc(F)c3)CC2)c1)c1cccs1` [TCMDC-136330], 79.41%.
Under `CC(=O)N1N=C(c2ccccc2)Sc2c1nc(-c1ccc(Cl)cc1)n2C(C)=O` [TCMDC-125193] stands 43.76%; under `COc1cc2nccc(Nc3ccc4c(cnn4Cc4cccc(F)c4)c3)c2cc1OC.Cl` [TCMDC-138105], -72.46%; under `CCOC(=O)C1=C(C)NC2=C(C(=O)CCC2)C1c1cn(Cc2ccc(Cl)cc2Cl)nc1-c1ccccc1` (stereo not shown) [TCMDC-125393], -36.58%.
Turning to `O=c1cc(NCCCNC2CCCc3c2cc(Cl)c(Cl)c3Cl)[nH]c2ccccc12` (stereo not shown) [TCMDC-139478], the “% Inhibition” value was 2.268%.
With `Cc1ccc(Cc2c(C)nc3nc(N)nc(N)c3c2C)cc1` [TCMDC-137657], the “% Inhibition” value is recorded as -7.172%.
For `Oc1cccc(-c2nc(-c3ccccc3)c(-c3ccc(Oc4ccc(-c5[nH]c(-c6cccc(O)c6)nc5-c5ccccc5)cc4)cc3)[nH]2)c1` [TCMDC-125666] the value was -19.27%; for `O=C(/C=C/c1ccc(Cl)c(Cl)c1)N1CCC(NCc2ccc3[nH]ccc3c2)CC1` [TCMDC-134198], 36.44%.
Under `Cc1ccc(Cn2cnc3cc(C(=O)Nc4ccc(-c5cccc(CN(C)C)c5)cc4)ccc3c2=O)o1` [TCMDC-132366] stands 91.1%; under `O=[N+]([O-])c1cccc(CNCC2CCN(CCc3ccccc3)CC2)c1` [TCMDC-141210], 2.081%.
On to `O=C(Nc1cccc(-c2csc(-c3nc4ccccc4[nH]3)c2)c1)c1ccncc1` [TCMDC-132402], for which the “% Inhibition” value is 13.78%.
For `COc1ccc(CC(=O)NC(CCCN2CCC(c3ccccc3)CC2)c2ccc(Cl)c(Cl)c2)cc1OC` (stereo not shown) [TCMDC-141901] the value was -2.836%.
With `COc1cccc(-c2cc(C(=O)NC3CCC(N4CCC(c5ccccc5C)CC4)CC3)[nH]n2)c1` (stereo not shown) [TCMDC-133532], the “% Inhibition” value stood at 73.16%.
For `CCCNCc1ccc(-c2ccc(CN(CCOC)C(=O)c3nn(-c4ccccc4)nc3C)cc2)nc1` [TCMDC-141549] the value was 77.73%; for `O=C(Nc1ccc(-c2nc3ccccc3[nH]2)cc1)c1ccc(N2CCCC2)c([N+](=O)[O-])c1` [TCMDC-124370], 0.2157%.
Regarding `COc1ccc(-c2ccc(CNCc3ccc(F)cc3)cc2)cc1S(=O)(=O)NCCN1CCCC1` [TCMDC-132282], the “% Inhibition” value stood at 111.7%.
In the case of `COc1ccc(CCCN2C(=O)C(c3ccccc3)(c3ccccc3)N=C2N)cc1` [TCMDC-136503], the “% Inhibition” value is -39.16%.
For `Cn1cncc1C(=O)Nc1cccc(-c2ccc(-c3nc4ccc(C(F)(F)F)cc4[nH]3)cc2)c1` [TCMDC-137064] the value was -23.15%; for `Cc1ccc(C2(CN3CCC(NC(=O)c4ccn[nH]4)CC3)CCCCC2)cc1` [TCMDC-124839], 64.93%.
Take `CN(C)Cc1ccc(-c2cccc(Nc3nccc(NCC(O)c4ccccc4)n3)c2)cc1` (stereo not shown) [TCMDC-136467]: the “% Inhibition” value is recorded as 95.23%.
Under `N#CCCN1CCN(Cc2ccc(-c3cccc(-c4nc5ccc(F)cc5[nH]4)c3)cc2)CC1` [TCMDC-133845] stands 7.403%; under `c1cncc(Oc2ccc(Nc3ccnc4cc(-c5cccc(CN6CCOCC6)c5)ccc34)cc2)c1` [TCMDC-138490], -4.813%; under `N#CC(c1cccc(Cl)c1)c1ccc2c(C(F)(F)F)cc(C(F)(F)F)nc2n1` (stereo not shown) [TCMDC-125544], 14.86%.
Under `CC(C)(C)N1CCC(N(Cc2ccc(-c3ccc(C(F)(F)F)cc3)cc2)C(=O)Cn2c(CCc3cccc(F)c3F)nc(=O)c3cccnc32)CC1` [TCMDC-136050] stands 107.4%; under `CN(C)Cc1ccc(-c2cc3ncnc(Nc4ccc(OCc5cccc(F)c5)c(Cl)c4)c3s2)[nH]1` [TCMDC-135507], 40.2%.
For `CC(=O)NCCCCC1NC2(C(=O)N(Cc3ccc(C(C)(C)C)cc3)c3ccccc32)C2C(=O)N(C3CCCCC3)C(=O)C12` (stereo not drawn) [TCMDC-139771] the value was 5.053%; for `Cc1cc2nc(-c3ccc(C(=O)NC4CCN(Cc5ccccc5)CC4)cc3)[nH]c2cc1C` [TCMDC-140428], -59.23%.
With `COc1ccc(NC(=O)c2ccc3cc4ccccc4cc3c2)cc1N1CCN(C)CC1` [TCMDC-138983], the “% Inhibition” value amounted to 82.38%.
`Cc1ccc(/C=C2/SC(=Nc3ccccc3)NC2=O)c(C)c1` [TCMDC-124428]: the “% Inhibition” value is on record as 45.43%.
For `CN1CCC(C(=O)Nc2ccc(-c3ccc(-c4nc5ccccc5[nH]4)cc3)cc2)CC1` [TCMDC-132187], the “% Inhibition” value amounted to 59.64%.
Under `O=C(NOCc1ccccc1)c1cc(Cl)ccc1O` [TCMDC-131603] stands 3.846%; under `Fc1ccc2[nH]c(-c3cccc(-c4cccc(CNCC5CCCO5)c4)c3)nc2c1.O=C(O)C(F)(F)F` (stereo not drawn) [TCMDC-133091], -32.27%.
Under `COc1cc(C(=O)N2CCOC(CCN3CCC(c4ccc(Cl)cc4)CC3)(c3ccc(Cl)c(Cl)c3)C2)cc(OC)c1OC` (stereo not shown) [TCMDC-135566] stands -3.164%; under `COCCNCc1ccc(-c2ccc(CN(C(=O)Nc3ccccc3)C3CCN(Cc4ccccc4)CC3)cc2)cc1` [TCMDC-140600], 51.26%; under `NC(=O)c1cccc(C(=O)Nc2cccc(-c3ccc(-c4nc5ccccc5[nH]4)s3)c2)c1` [TCMDC-132195], 9.45%.
For `CN1CCN(c2ccnc3ccc(NC(=O)Nc4ccc(-c5ccncc5)c(C(F)(F)F)c4)cc23)CC1` [TCMDC-139260] the value was 40.16%; for `COCCNCc1ccc(-c2cccc(CNC3CCN(Cc4ccccc4)CC3)c2)cc1` [TCMDC-140482], 107.8%; for `C=CC[C@H](C[C@H](O)[C@H](Cc1ccccc1)NC(=O)c1ccc(-n2cccn2)cc1)C(=O)NC1CCCCC1` [TCMDC-141420], 10.16%.
On to `COc1cc(NC(=O)Nc2ccc(Br)cc2C(=O)Nc2ccc(Br)cc2)cc(OC)c1OC` [TCMDC-139733], for which the “% Inhibition” value was 85.99%.
In the case of `COc1ccc2nccc([C@@H](O)CN3CCC(NCc4cc5cccnc5[nH]4)CC3)c2n1` [TCMDC-140769], the “% Inhibition” value is 87.86%.
Turning to `COCCCNC(=O)C1CCN(C(c2ccc(Cl)cc2)c2ccc(Cl)cc2)CC1` [TCMDC-135521], the “% Inhibition” value is -10.75%.
Under `CCN(CCNC(=O)Cn1c(C)cc2cc([N+](=O)[O-])ccc21)c1cccc(C)c1` [TCMDC-140764] stands 1.649%.
Regarding `CN(C)S(=O)(=O)c1ccc(C(=O)N(c2nc(-c3ccccc3)cs2)C2CCCCC2)cc1` [TCMDC-123561], the “% Inhibition” value is -34.43%.
On to `Cc1cccc2[nH]c(-c3cccc(-c4ccc(NC(=O)c5cnn6cccnc56)cc4)c3)nc12` [TCMDC-136868], for which the “% Inhibition” value was -35.86%.
Consider `Cc1cc(OCC2CCN(c3ncc(C(=O)Nc4ccccc4)cc3Cl)CC2)ccc1F` [TCMDC-134033], for which the “% Inhibition” value is reported as -3.032%.
For the molecule `CN(CC(=O)Nc1ccc(F)c(F)c1F)c1ncnc2sc(-c3ccccc3)cc12` [TCMDC-124491], the “% Inhibition” value is reported as 23.36%.
For `Cc1ccc(NC(=O)Nc2ccc(S(=O)(=O)c3ccc(NC(=O)Nc4ccc(C)c(Cl)c4)cc3)cc2)cc1Cl` [TCMDC-124273] the value was 85.03%.
`Oc1cc(Nc2ccnc3cc(-c4ccc(CN5CCCCC5)o4)ccc23)c(Cl)cc1F` [TCMDC-138485]: the “% Inhibition” value is reported as 11.9%.
For `CN1CCCN(Cc2ccc(-c3cccc(NC(=O)c4cccc(F)c4)c3)cc2)CC1` [TCMDC-132646] the value was -5.89%; for `CNC(=O)c1cnc(Nc2ccc(OCC(O)CN(C)C)cc2)nc1Nc1cccc(Br)c1` (stereo not drawn) [TCMDC-141388], 25.03%; for `CC1CN(c2nc(NCCc3ccc(O)cc3)nc(NCc3ccccc3-c3ccc(C(F)(F)F)cc3)n2)CC(C)N1` (stereo not drawn) [TCMDC-138324], 26.39%.
Take `CCc1ccc(CN2CCC(NC(=O)c3ccc(-c4ccccc4F)s3)CC2)cc1` [TCMDC-134343]: the “% Inhibition” value is listed as -3.563%.
For `COc1cccc(C2CCN(CCN3CCC(CNC(=O)c4ccc(-c5ccc(C(F)(F)F)cc5)cc4)CC3)CC2)c1` [TCMDC-138830] the value was 71.94%; for `O=C(NCCCCCN1CCC(c2c[nH]c3ccccc23)CC1)Nc1cccc(Cl)c1` [TCMDC-139167], 82.38%; for `COc1ccc(Cc2c(Cl)nc3nc(N)nc(N)c3c2C)c(OC)c1OC` [TCMDC-137688], 14.16%.
